The results in this text go back to PubChem BioAssay (NCI).

Some test systems named below: NCI-H23 lung; NCI-H226 lung; NCI-H322M lung; HOP-62 NSCLC; NCI-H460 lung; HOP-92 NSCLC; NCI-H522 lung; A549/ATCC NSCLC; 786-0 renal; COLO 205 colon.
Assay in all cases: NCI-60 one-dose screen, 48 h (100 = growth as untreated, 0 = no growth, -100 = all killed)
Common to all, as to conditions: 10 µM unless noted

Structures are written as SMILES. Compounds without any hit were thinned out: in the full panel of roughly 83,000, 20% have a hit.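 Step 1: grow cells in 96-well plates. Step 2: add test compound at a single concentration. Step 3: incubate 48 h. Step 4: record percent growth.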 Values without a mark were called inactive. Activity calls are given as the source filed them. Rule for the calls: active = growth percent below 10; inactive = the rest.

On to `CCCCOc1nc2ccc(Cl)cc2cc1/C=C/C(=O)/C=C/c1ccc(OC)cc1`, for which the growth in the test on NCI-H23 lung is 95.9%; in the test with NCI-H226 lung, 99.6%; in the test on NCI-H322M lung it was 95.6%; in the test with HOP-62 NSCLC it was 110%; in the test with NCI-H460 lung it was 98.4%; in the test on HOP-92 NSCLC, 93.4%. The growth was 77.5% in the test with NCI-H522 lung, 92.1% in the test on A549/ATCC NSCLC, 110% with 786-0 renal and 93.1% in the test with COLO 205 colon.

On to `C=C1C(=O)O[C@H]2[C@H]1CC/C(COC(=O)CCCC(=O)OC/C1=C/CC[C@@]3(C)O[C@H]3[C@H]3OC(=O)C(=C)[C@@H]3CC1)=C\CC[C@@]1(C)O[C@@H]21`, for which the growth in the test on NCI-H23 lung is 29.2%; in the test on NCI-H226 lung, -44.4% (active); in the test on NCI-H322M lung, 90%; in the test with HOP-62 NSCLC, 79.6%; in the test with NCI-H460 lung, 64.5%; in the test on HOP-92 NSCLC it was -43% (active). Besides, the growth is -80.3% (active) in the test on NCI-H522 lung, 73.5% with A549/ATCC NSCLC, -34.1% (active) in the test on 786-0 renal and -44.9% (active) with COLO 205 colon.

`O=C(O)c1cn(C2CC2)c2cc(N3CCN(C(=O)CSc4nc(NS(=O)(=O)c5ccccc5)cc(=O)[nH]4)CC3)c(F)cc2c1=O`: the growth with NCI-H23 lung is 94.3%; in the test on NCI-H226 lung it was 96.2%; in the test on NCI-H322M lung, 92.5%; with HOP-62 NSCLC, 116%; in the test on NCI-H460 lung it was 96.2%; in the test with HOP-92 NSCLC, 106%. Also, the growth in the test on NCI-H522 lung was 95.6%; in the test with A549/ATCC NSCLC, 110%; in the test on 786-0 renal, 111%; in the test on COLO 205 colon it was 109%.

Regarding `C=CCn1c(SCC(=O)Nc2ccc(/C(C)=N\O)cc2)nnc1-c1cc(-c2ccc(OC)cc2)nc2ccccc12`, the growth is 33.7% in the test with NCI-H23 lung; 41.2% with NCI-H226 lung; 31.9% in the test with NCI-H322M lung; 38.5% in the test with HOP-62 NSCLC; 27.8% with NCI-H460 lung; 45.9% in the test with HOP-92 NSCLC. Also, the growth was 18.7% with NCI-H522 lung, 20.1% in the test on A549/ATCC NSCLC, 32.8% with 786-0 renal and 19.2% with COLO 205 colon.

Regarding `CCn1c(SCC(=O)c2ccc(Br)cc2)nnc1-c1cc2c([nH]c3ccccc32)c(-c2cccc(O)c2)n1`, the growth in the test on NCI-H23 lung was 85.2%; with NCI-H226 lung it was 94.4%; in the test with NCI-H322M lung, 79.2%; with HOP-62 NSCLC it was 67.6%; in the test with NCI-H460 lung, 68.1%; in the test on HOP-92 NSCLC, 95.2%. Besides, the growth in the test with NCI-H522 lung was 49.2%; with A549/ATCC NSCLC, 41%; in the test with 786-0 renal, 32.9%; in the test with COLO 205 colon, 108%.

Consider `O=C(Nc1cccc(-n2ccc3c(NC(=O)c4ccccc4)nccc32)c1)c1cccc(C(F)(F)F)c1`, for which the growth is 20.8% in the test with NCI-H23 lung; 35.6% in the test on NCI-H226 lung; 34.2% with NCI-H322M lung; 36.4% with HOP-62 NSCLC; 3.05% (active) in the test on NCI-H460 lung; 40.3% with HOP-92 NSCLC. The growth with NCI-H522 lung was -45.2% (active); in the test on A549/ATCC NSCLC, 7.84% (active); in the test on 786-0 renal it was -14.6% (active); with COLO 205 colon it was -44.5% (active).

In the case of `COc1ccc(-c2nn(-c3ccc(NC(=O)c4cc(C(F)(F)F)cc(C(F)(F)F)c4)cc3)cc2-c2ccncc2)cc1Cl`, the growth is 72.1% in the test on NCI-H23 lung; 91.1% in the test with NCI-H226 lung; 87.4% in the test with NCI-H322M lung; 67% in the test with HOP-62 NSCLC; 57.7% in the test on NCI-H460 lung; 48.7% in the test with HOP-92 NSCLC. The growth with NCI-H522 lung is 71.2%; in the test with A549/ATCC NSCLC it was 59.5%; in the test with 786-0 renal it was 44.1%; in the test with COLO 205 colon it was 85.6%.

As to `CSc1ccc(C(=O)C[n+]2cccc(C)c2)cc1`, the growth in the test with NCI-H23 lung was 102%; with NCI-H226 lung, 94.3%; in the test with NCI-H322M lung, 102%; with HOP-62 NSCLC, 107%; in the test with NCI-H460 lung, 109%; in the test with HOP-92 NSCLC, 105%. The growth was 110% in the test with NCI-H522 lung, 105% with A549/ATCC NSCLC, 100% in the test with 786-0 renal and 109% in the test on COLO 205 colon.

As to `O=C1C(Cl)=C(Nc2cccc3cc4ccccc4nc23)C(=O)c2ccccc21`, the growth with NCI-H23 lung is 54.7%; in the test with NCI-H226 lung it was 67.2%; with NCI-H322M lung, 51%; with HOP-62 NSCLC it was 45.9%; in the test with NCI-H460 lung, 18.2%; in the test with HOP-92 NSCLC it was 74.9%. For the same molecule, the growth in the test on NCI-H522 lung is 22.3%; with A549/ATCC NSCLC, 29.8%; with 786-0 renal, 50.1%; in the test with COLO 205 colon, 12%.

In the case of `O=C(N/N=C1\SCC(=O)N1c1ccccc1)c1cc(-c2cc3ccccc3o2)nn1-c1ccccc1`, the growth with NCI-H23 lung is 44.8%; in the test on NCI-H226 lung, 118%; with NCI-H322M lung, 102%; in the test on HOP-62 NSCLC it was 101%; in the test on NCI-H460 lung, 121%; in the test on HOP-92 NSCLC it was 50.9%. For the same molecule, the growth in the test with NCI-H522 lung was 106%; in the test with A549/ATCC NSCLC it was 110%; in the test on 786-0 renal, 102%; in the test with COLO 205 colon, 132%.

Consider `COc1cccc(-c2nc3sccn3c2-c2ccnc(NCCNC(=O)c3ccccc3)n2)c1`, for which the growth in the test with NCI-H23 lung was 87.3%; in the test on NCI-H226 lung, 79.3%; in the test with NCI-H322M lung, 110%; in the test with HOP-62 NSCLC, 111%; in the test with NCI-H460 lung, 84.9%; in the test with HOP-92 NSCLC it was 77.8%. Also, the growth with NCI-H522 lung is 61.8%; in the test with A549/ATCC NSCLC, 75.3%; in the test with 786-0 renal, 78.4%; with COLO 205 colon, 51.8%.

On to `COc1cc(/C=C/C(=O)c2c(C)n([O-])c3cc(C)c(C)cc3[n+]2=O)cc(OC)c1OC`, for which the growth in the test on NCI-H23 lung was 72.7%; in the test on NCI-H226 lung, 82.8%; with NCI-H322M lung, 67.6%; in the test with HOP-62 NSCLC it was 74.6%; in the test with NCI-H460 lung, 35.4%; in the test on HOP-92 NSCLC, 41.5%. The growth is 33.6% with NCI-H522 lung, 65.9% in the test on A549/ATCC NSCLC, 23.1% in the test with 786-0 renal and 70.1% with COLO 205 colon.

As for `CC1CCc2cc(F)cc3c(=O)c(C(=O)O)cn1c23` (stereo not given), the growth with NCI-H23 lung is 91.5%; in the test with NCI-H226 lung it was 103%; in the test with NCI-H322M lung, 116%; in the test with HOP-62 NSCLC, 106%; in the test with NCI-H460 lung, 105%; in the test on HOP-92 NSCLC, 91.9%. The growth was 110% in the test with NCI-H522 lung, 104% with A549/ATCC NSCLC, 87.1% in the test with 786-0 renal and 104% with COLO 205 colon.
